# Screening data: PubChem BioAssay, several laboratories
# GDH-TPI counter: GDH-TPI coupling enzyme inhibitors, primary screen, artefact control for M. tuberculosis FBA inhibitor project, biochemical, absorbance, full deck. 360,000 tested, 1.2% active. inhibition, % at 4.8 µM. AID 588335, 2011. GDH-TPI coupled enzyme counterscreen, NADH absorbance; in the data active = inhibition above about 30%;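 also: 0% = DMSO wells and 100% = wells lacking the enzyme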
# UGM FP inh: M. tuberculosis UGM enzyme inhibitors, primary screen, biochemical, fluorescence polarization, single point; UDP-galactopyranose mutase (Mycobacterium tuberculosis (strain ATCC 25618 / H37Rv)), …; purified UGM, fluorescence polarization probe displacement; inhibition, % at 10 µM; 320,000 tested, 0.06% active; AID 504406, 2011; in the data active = inhibition above about 10%, passing the limit was not always enough; inconclusive = no clear call, values can overlap the other calls
# Mtb hypoxia inh: PubChem AID 1159583; M. tuberculosis hypoxia-regulated fluorescent reporter, fluorescence; fluorescence inhibition, % (concentration not given with the values); 300,000 tested, 0.1% active; in the data active = fluorescence inhibition mostly above about 23%, no sharp cut-off; inactive = mostly below about 17%
# Rv3671c protease: Rv3671c serine protease inhibitors, primary screen, biochemical, fluorescence polarization, M. tuberculosis H37Rv; P9WHR9; inhibition, % at 5.96 µM; 320,000 tested, 0.048% active; AID 2606, 2010; in the data active = inhibition above about 38%;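 also: extracellular domain of Rv3671c used as enzyme; 0% = enzyme with DMSO and 100% = no enzyme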
# FadD28 FP inh: inhibitors of FadD28 bisubstrate probe binding, primary screen, biochemical, fluorescence polarization, single point; inhibition, % at 12.5 µM; 360,000 tested, 0.22% active; in the data active = inhibition above about 8.5%, passing the limit was not always enough; inconclusive = no clear call, values can overlap the other calls
# Mtb FBA inh: Mtb FBA enzyme inhibitors, primary screen, biochemical, fluorescence, strain H37Rv; inhibition, % at 1 µM; 360,000 tested, 2.3% active; purified M. tuberculosis FBA, fluorescence read-out; Fructose-bisphosphate aldolase (Mycobacterium tuberculosis (strain ATCC 25618 / H37Rv)), …; AID 588726, 2011; in the data active = inhibition above about 27%;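 also: 0% = vehicle and 100% = reference inhibitor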
# Target sequence (P9WQA3 whole entry, looked up): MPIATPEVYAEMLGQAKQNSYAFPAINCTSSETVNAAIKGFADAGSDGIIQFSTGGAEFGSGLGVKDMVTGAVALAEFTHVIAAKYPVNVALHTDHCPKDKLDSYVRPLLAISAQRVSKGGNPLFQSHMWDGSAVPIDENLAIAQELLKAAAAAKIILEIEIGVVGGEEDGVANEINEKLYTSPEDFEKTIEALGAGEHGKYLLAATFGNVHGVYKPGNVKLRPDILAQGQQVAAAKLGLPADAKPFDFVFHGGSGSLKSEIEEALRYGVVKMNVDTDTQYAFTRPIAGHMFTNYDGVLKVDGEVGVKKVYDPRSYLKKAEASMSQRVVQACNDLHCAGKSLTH
# * = called active by the depositor; ? = inconclusive; . = no result shown; + = active, no number. This is a sample that favours compounds with a hit; in the whole collection about 3.5% have one here.
SMILES,GDH-TPI counter,UGM FP inh,Mtb hypoxia inh,Rv3671c protease,FadD28 FP inh,Mtb FBA inh
O=C(O)c1ccc(N/N=C/c2ccncc2)cc1,32*,-1,.,-11,-3,-4
COc1ccc(C2=CC(=O)CC(c3ccc4c(c3)OCO4)C2)cn1 (configuration not stated),.,.,16,.,.,.
Cc1cccc(NC(=O)Cn2c(=O)oc3cc(S(=O)(=O)N4CCCC4)ccc32)n1,15,6,8,-6,14*,0
COC(=O)c1c(C(=O)OC)c(C)n(Cc2ccco2)c1C,4,4,.,-6,1,-1
COc1ccc(C=NNc2nc(C)cc(=O)[nH]2)cc1OC,.,.,1,.,.,.
O=C1OC(c2ccc(Br)cc2)=N/C1=C\N1CC2CC(C1)c1cccc(=O)n1C2 (configuration not stated),56*,-1,0,5,-4,-4
O=C(/C=C\c1cccs1)c1c(O)ccc2ccc(=O)oc12,36*,0,15,4,-4,-7
Nc1nc(NCCO)nc(NCC2CCCO2)c1[N+](=O)[O-] (configuration not stated),37*,0,10,-12,-2,-1
C/C(=N/NC(=O)c1sc(NS(=O)(=O)c2ccccc2)nc1C)c1sc(N)nc1C,38*,1,.,4,7,6
CCOc1cc(C=NO)cc(Br)c1OCC(=O)NCc1ccccc1,.,.,16,.,.,.
COc1ccccc1/C=N/NC1=NCCCCC1,18,0,.,-6,-4,-2
CCOc1ccc(C(=O)NN=Cc2ccc(-c3ccc(S(=O)(=O)Nc4ncccn4)cc3)o2)cc1,.,.,16,.,.,.
CCOCCCn1c(=N)c(C(=O)NCc2ccc3c(c2)OCO3)cc2c(=O)n3cccc(C)c3nc21,10,4,3,-8,-2,6
O=c1cc2oc3cc(O)c(O)cc3c(-c3ccccc3O)c-2cc1O,-4,.,15,.,81*,-7
CCCc1c(C(=O)NN=Cc2sccc2C)nnn1-c1nonc1N,.,.,6,.,.,.
CN(C)C=NC(=O)/C(C#N)=C1\CCc2ccccc2N1,56*,0,.,-3,-2,1
CCOc1ccc(-c2nc(C#N)c(NCC(C)C)o2)cc1,18,0,8,-10,0,156*
CC1(C)C2CC=C(C=NNC(=O)C(N)=O)C1C2 (configuration not stated),.,.,6,.,.,.
CC(=O)COc1c(-c2ccco2)oc2ccccc2c1=O,32*,-1,17,.,1,24
N#Cc1nc(Cc2cccc3ccccc23)oc1NCc1ccco1,-2,1,2,-8,-3,0
CC(C)C(C(=O)O)N1C(=O)/C(=C/C=C/c2ccco2)SC1=S (configuration not stated),12,-4,-10,12,47*,-3
COC(CNC(=O)c1cccnc1)OC,-3,-1,-6,10,-1,4
O=C(COc1ccc2c3c(c(=O)oc2c1)CCC3)NCCN1CCOCC1,3,0,12,-3,-2,10
CN(/N=C/c1ccncc1)c1cnc2ccccc2n1,33*,-2,.,2,-1,-5
COc1ccc2c(c1)[nH]c1c(C)nccc12,7,-3,-5,9,-4,151*
SMILES,GDH-TPI counter,UGM FP inh,Mtb hypoxia inh,Rv3671c protease,FadD28 FP inh,Mtb FBA inh
Nc1nnc(-c2ccccc2Cl)s1,2,-2,.,1,-1,13
COc1ccc2c(c1OC)c(=O)n1c3ccc(OC(C)C(=O)NCCCN4CCOCC4)cc3c3ccnc2c31 (configuration not stated),3,-2,.,-12,-5,153*
O=C(Nc1nnc(Cc2ccccc2)s1)c1ccco1,26,1,0,5,1,-2
CC(=NNC(=O)c1sccc1C)c1cccnc1,.,.,4,.,.,.
COc1ccc(NC(=O)NCCCN2CCCC2=O)cc1,9,-1,.,0,0,4
CN(C)c1ccc(C(=O)Nc2nc3c(s2)CCCC3)cc1,37*,0,4,-1,-3,2
CC[C@@]1(O)C(=O)OCc2c1cc1n(c2=O)Cc2cc3ccccc3nc2-1,.,1,.,-5,.,.
